Assay results reported in PubChem BioAssay (NCI).
This is part of a sample that, as a whole, favours compounds with a hit. Of some 83,000 tested, about 20% had one in any assay.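 In brief: 96-well plates, 48 h treatment, single concentration, percent growth endpoint.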 Unmarked numbers belong to inactive results. Active and inactive are the calls of the source. How the source made its calls: active means growth percent below 10; inactive means the rest.

These compounds were tested on MDA-MB-468 breast (assay: NCI-60 one-dose screen, 48 h (100 = growth as untreated, 0 = no growth, -100 = all killed)). Details: 10 µM unless noted.

Row | Compound | growth
1 | COc1ccc(N2CCN(C3=C(Cl)C(=O)c4ncccc4C3=O)CC2)cc1 | -57.8% (active)
2 | COc1cc(C2CC(c3cccc(Nc4ccncc4)c3)=Nc3c(N)ncnc3N2)cc(OC)c1OC (stereo not given) | 47.6%
3 | CCN(CC)CC(C)Nc1ccc(C)c2sc3ccccc3c(=O)c12 (stereo not given) | 57.7%
4 | CCOC(=O)CSc1c([N+](=O)[O-])ncn1C | 91.1%
5 | CCCN(CCC)CCCNC(=O)c1cc2c(-c3ccc(OC)c(OC)c3)nn(C)c2s1 | 39%
6 | O=C(O)c1ccccc1C(=O)OC1CCCC2CCCC21 (stereo not given) | 102%
7 | Cc1cc(S(=O)(=O)/N=C(\N)n2nc(C)c(C)c2C)c(SCc2ccccc2)cc1Cl | 66%
8 | CC[C@@H](CO)Nc1ccc2ncc(C#Cc3cncc(C(=O)Nc4ccc(CN5CCN(C)CC5)c(C(F)(F)F)c4)c3)n2n1 | -68.4% (active)
9 | CSc1nc(O)c(-c2ccccc2)c(=O)[nH]1 | 99.1%
10 | C=C1CC[C@@H]2[C@](C)(COC(C)=O)[C@H](OC(C)=O)CC[C@@]2(C)[C@@H]1CC(NCc1ccccc1)C1=CCOC1=O (stereo not given in full) | 22.9%
11 | O=C(C[P+](c1ccccc1)(c1ccccc1)c1ccccc1)C[P+](c1ccccc1)(c1ccccc1)c1ccccc1 | -33.8% (active)
12 | CCOC(=O)c1[nH]c2c(c1C)-c1[nH]c(=O)c(S(=O)(=O)c3ccccc3)cc1SC2 | 23.9% [100 µM]
13 | NC(=O)c1ccccc1OCC(O)CO (stereo not given) | 95.6%
14 | Cc1ccc(S(=O)(=O)Nc2sccc2-c2nc(-c3ccccc3)no2)cc1 | 97.7%
15 | O=C(Nc1ccc(Cl)cc1)N1NC(c2ccc(Cl)cc2)C=C1c1ccccc1 (stereo not given) | 98.3%
16 | NCCNc1nc(-c2ccccc2)nc2nc(-c3ccccc3)oc12 | 18.9%
17 | CC[C@@H](C[C@H](CCO)c1ccccc1)c1cc2ccccc2o1 | 107%
18 | COc1cccc(-c2cc3c(O)cc(C#N)cc3[nH]2)c1 | 102%
19 | COCCC[C@H]1O[C@@](O)([C@H](C)[C@@H]2CC(OC)C(O)/C=C(C)/C=C(C)/C=C(\C)C(OC3O[C@@H](C)[C@H](O)C(O)[C@@H]3O)C(C)/C=C(C)/C=C(OC)/C=C(\C)C(=O)O2)C(OC)C(O)[C@]1(C)O[C@H]1C[C@@H](O)[C@H](O[C@H]2C[C@](C)(O)[C@H](O)C(C)O2)C(C)O1 (stereo not given in full) | 9.61% (active)
20 | COc1ccc(S(=O)(=O)n2cc(C=O)c3ccccc32)c(OC)c1 | 84.7%

Row | Compound | growth
21 | COc1cc(N=Cc2sc(Nc3nccs3)nc2O)cc(OC)c1OC | 84.8%
22 | CCOC(=O)C(Cc1cc(I)c(O)c(I)c1)NC(=O)c1ccccc1 (stereo not given) | 98.9%
23 | COc1cc(-c2nc(N)n(CC(=O)Nc3ccc(/C(C)=N\O)cc3)n2)cc(OC)c1OC | 104%
24 | Fc1cc(C(F)(F)F)ccc1-c1cncnc1NC1CCCCCC1 | 82.4%
25 | O=C(NCCN1CCOCC1)Nc1ccc(-c2cc3c(Nc4ccc(Oc5cccc(C(F)(F)F)c5)c(Cl)c4)ncnc3s2)cc1 | -28.3% (active)
26 | NS(=O)(=O)c1ccc(CCN=C=S)cc1 | -6.54% (active)
27 | Cc1ccc2c(C(C[N+](=O)[O-])c3ccco3)c(-c3ccccc3)[nH]c2c1 (stereo not given) | 8.5% (active)
28 | O=C(/C=C/C12c3ccccc3C(c3ccccc31)C1C(=O)NC(=O)C12)c1ccccn1 (stereo not given) | -13.1% (active)
29 | NS(=O)(=O)c1ccc(N2Cc3cc(Cl)ccc3OC3=C2C(=O)N(CC2CCCCC2)C3=O)cc1 | -81.1% (active)
30 | CC(C)c1ccc(NC(=O)Nc2ccc(NC(=O)CCCC(=O)NOCc3ccccc3)cc2)cc1 | 85%
31 | Cc1c2ccccc2c(C)c2c1ccc1ccccc12 | 20.5%
32 | COc1ccc2nc(-c3ccc(Cl)cc3)cc(-c3nnc(SC/C(=N\O)c4ccccc4)n3-c3ccccc3)c2c1 | 60.4%
33 | CCN(C(=O)CCl)C(C)(C)C(SSSC(c1ccc(Cl)cc1)C(C)(C)N(CC)C(=O)CCl)c1ccc(Cl)cc1 (stereo not given) | 5.76% (active)
34 | COc1cc(-c2cc(-c3cccs3)c(C#N)c(N3CCOCC3)n2)cc(OC)c1OC | 55%
35 | CCC(C)N(CCNc1cc(OC)cc2cccnc12)CC(C)C (stereo not given) | -52.5% (active)
36 | COc1cc(/C=C/C(=O)c2c(-c3ccc(F)cc3)nc3sc(C)nn23)cc(OC)c1OC | 23.9%
37 | Nc1nc2c(c3ncccc13)C(c1cccc(Br)c1)Cc1ncccc1-2 (stereo not given) | 13.7%
38 | CN1CCN(CCNC(=O)c2cccc(CN3c4cccc5c4C(=Cc4cccnc43)N(C)C5=O)c2)CC1 | 24.4%
39 | O=C1Nc2ccccc2/C1=C\c1ccccc1O | 67.4%
40 | O=C(CN1CCN(c2cc(=O)n(-c3ccccc3)c3ccccc23)CC1)Nc1nc(-c2ccc(Cl)cc2)cs1 | 9.61% (active)
